Source: ChEMBL document CHEMBL4513216, “Probing the Open Global Health Chemical Diversity Library for Multistage-Active Starting Points for Next-Generation Antimalarials” (ACS Infect Dis, 2020)
Out of some 68,000 compounds screened, about 2,700 (4%) showed an effect of 50% or more. Many of the other results were omitted from the sample, so strong results are more common in it than they were.

The compounds below were run on Plasmodium berghei (assay: Screen against P. berghei liver stage (PbLuc), transformed with Luciferase, at 2uM). Settings: tested at 2 uM.
Type: functional, HepG2
For `Cc1cnn(CC(C)NCc2cccnc2)c1` (stereo unspecified), the INHIBITION was 8.13%. With `O=S(=O)(NCCCn1cncn1)c1ccc2c(c1)CCO2` the INHIBITION was -9.13%. Compound `CCc1[nH]ncc1C(=O)N1CCCC(n2cccn2)C1` (stereo unspecified) has an INHIBITION of 2.7%. `O=S(=O)(c1ccccc1)N1CCC2(CCCN2Cc2ccc(Cl)cc2)C1` (stereo unspecified) was tested, and the INHIBITION was -28.17%. For `CCOC(=O)Cc1csc(NC(=O)c2cc(=O)c(OC)c[nH]2)n1`, the INHIBITION was -5.51%. Compound `Cc1noc(C)c1CC(=O)N1CCCN(Cc2cscn2)CC1` has an INHIBITION of 25.74%. Work on `CC(C)Oc1cccc(C(O)CNC(=O)CCc2ccncc2)c1` (stereo unspecified) yielded an INHIBITION of -32.28%. In the case of `CS(=O)(=O)N1CCCC1c1ccnc2nccn12` (stereo unspecified), the INHIBITION is reported as 12.35%. In the case of `O=C(NCC1CCOC1)c1csc(-c2ccc(Cl)cc2)n1` (stereo unspecified), the INHIBITION is reported as 5.09%. `O=C(Cc1cccc(F)c1)NCCNCc1cccc(O)c1` gave an INHIBITION of 57.33%. With `Cc1nn(Cc2ccc(C(=O)NCCCN3CCOCC3)o2)c(C)c1Cl` the INHIBITION was 32.66%. `CN(Cc1ccccc1)C1(C(=O)NCC(N)=O)Cc2ccccc2C1` gave an INHIBITION of 6.39%. Work on `CCOCC(=O)N1C[C@@H](NC(C)=O)[C@H](c2ccc(OC)cc2)C1` yielded an INHIBITION of 20.15%. For `Cc1ccc(CN2CCN(c3ncccc3Cl)CC2CCO)cc1` (stereo unspecified), the INHIBITION was -87.47%. For `O=C(O)[C@@H]1CN(C(=O)c2ccc(O)cc2)C[C@H]1c1cccc(F)c1`, the INHIBITION was 38.65%. With `Cc1nc(CN2C(=O)CC[C@@H]3[C@H]2CCN3C(=O)c2ccccn2)cs1` the INHIBITION was 3.46%. `CCN(CC)C(=O)CN(C)CCn1nc2ccccn2c1=O` showed an INHIBITION of 8.88%. In the case of `CC(C)c1nn(C)c(N(C)C)c1CNCc1ccc2c(c1)OCO2`, the INHIBITION is reported as -41.21%. For `CC1CCc2nc(O)c(C(=O)NCCN(C)C)cc2C1` (stereo unspecified), the INHIBITION was 27.24%. For `c1cc(CN2CCC3(CCOCC3COCC3CC3)CC2)co1` (stereo unspecified), the INHIBITION was 39.18%. With `C[C@@H]1CN(Cc2ccc(-c3ccncc3)cc2F)CC(C(N)=O)O1` (stereo partly specified) the INHIBITION was -11.35%. `Cc1nc(C2CCN(C(=O)c3cscn3)CC2)c2sccn12` showed an INHIBITION of 45.5%. `N#CCCN(CCC#N)C(=O)CN1CCCC1Cc1cccc(F)c1` (stereo unspecified) showed an INHIBITION of -43.03%. `CC(C)c1nnc2n1CCN(C(=O)c1cccc(C(F)(F)F)c1)C2` gave an INHIBITION of 15.31%. `CC(C)c1cc(=O)[nH]c(-n2nc(C3CC3)cc2N)n1` was tested, and the INHIBITION was 16.98%. In the case of `COc1cc(N2CCC(c3nccn3Cc3ccccc3)CC2)ncn1`, the INHIBITION is reported as -2.99%. `Cc1cccc(CN2CCN(C(=O)c3cnc(C)[nH]c3=O)CC2)c1` gave an INHIBITION of 43.15%. In the case of `Cc1nnn2c1COC(CNC(=O)c1cccn1C)C2` (stereo unspecified), the INHIBITION is reported as 42.4%. `NC(=O)c1cccc2nc([C@H]3CCN(Cc4ccccc4F)C3)[nH]c12` showed an INHIBITION of 18.87%. Work on `CS(=O)(=O)Cc1nc(CNc2ccc(F)c(F)c2)cs1` yielded an INHIBITION of 56.49%. In the case of `CN(C)c1ncccc1NC(=O)COC1CCCC1`, the INHIBITION is reported as 35.13%. Work on `CCn1ncc(S(=O)(=O)NC(C)c2cc(OC)ccc2OC)c1C` (stereo unspecified) yielded an INHIBITION of 0.08%. `COc1ccc(CC(=O)N2CCCC(Cn3cc(CN)nn3)C2)cc1` (stereo unspecified) was tested, and the INHIBITION was 12.43%. `CC(C)(C)NC(=O)NC(=O)CN1C=Nc2ccccc2S1(=O)=O` gave an INHIBITION of 13.24%. `CCN(C(=O)c1cc(C)nc2ccccc12)C1CC(=O)NC1=O` (stereo unspecified) gave an INHIBITION of 10.93%. `CCOc1ccc(NC2CCN(C3CC3)C2=O)cn1` (stereo unspecified) showed an INHIBITION of -13.8%. `N#CC1CCCN(c2ncnc3c2CCN(Cc2ccccc2)CC3)C1` (stereo unspecified) gave an INHIBITION of 51.9%. `Cc1ccccc1C(=O)NCC(O)c1ccc(F)c(F)c1` (stereo unspecified) gave an INHIBITION of 60.13%. In the case of `O=C(O)c1cc(S(=O)(=O)Nc2cc(F)ccc2F)cc2c1OCCO2`, the INHIBITION is reported as -41.21%. `Cn1cc(C(=O)NCc2cn3c(n2)CN(Cc2ccccn2)CC3)cn1` gave an INHIBITION of 53.98%. For `CC(CNC(=O)c1c[nH]nn1)Oc1ccccc1Br` (stereo unspecified), the INHIBITION was 67.83%. `CCc1n[nH]c(C(=O)NCCn2ccnc2C)c1C` gave an INHIBITION of 57.34%. `FC(F)(F)c1ccnc(N2CCCC(N3CCOCC3)C2)c1` (stereo unspecified) gave an INHIBITION of 60.13%. Compound `CC(=O)N1CCN(C(=O)c2snnc2C)[C@H]2CS(=O)(=O)C[C@H]21` has an INHIBITION of -3.73%. With `CC(C)N(Cc1cccnc1)C(=O)CCSc1ccc(C#N)cc1` the INHIBITION was 16.72%. For `Cn1cc(C2CCCN2C(=O)Cc2n[nH]c3ccccc23)cn1` (stereo unspecified), the INHIBITION was 63.95%. `CCC(CC)C(=O)N1CCOC2(CNC2)C1` showed an INHIBITION of 58.95%. `Cc1nnc(NC(=O)NCc2ccc(F)cc2)s1` gave an INHIBITION of -12.41%. With `CCN1CCCC1CN(Cc1ccoc1)CC1CCN(CCOC)CC1` (stereo unspecified) the INHIBITION was 42.2%. Compound `Fc1cnc(N2CC3(CCN(Cc4ccsc4)C3)C2)nc1` has an INHIBITION of 34.48%. `O=C(O)c1ccccc1-c1ccc(CNC(=O)C2CCOCC2)cc1` gave an INHIBITION of 22.95%. `Cn1cc(S(=O)(=O)Nc2ccc3[nH]c(C4CCC4)nc3c2)cn1` was tested, and the INHIBITION was 48.21%. Work on `O=C(NCCC1COc2ccccc2O1)c1ccc(N2CC(O)C2)nc1` (stereo unspecified) yielded an INHIBITION of 13.19%. `Cn1c(CCNC(=O)Nc2cn[nH]c2)nc2ccc(F)cc21` gave an INHIBITION of 55.36%. With `CC(=O)N1CC2(CCN(C(=O)c3ccc4c(c3)OCCO4)CC2)C1` the INHIBITION was 65.54%. `O=C(c1ccccc1OCC1CC1)N1CCCC1Cn1cccn1` (stereo unspecified) gave an INHIBITION of -12.5%. In the case of `Cc1nc(O)c2nnn(C[C@H]3CCCN3C(=O)C(C)(C)C)c2n1`, the INHIBITION is reported as -47.12%. For `CNC(=O)Cc1ccc(NC(=O)NCc2nc(C)sc2C)cc1`, the INHIBITION was 45.82%. `CCn1cc(S(=O)(=O)Nc2nc3c(s2)CCCC3)cn1` showed an INHIBITION of 23.02%. In the case of `CN(CC(C)(CO)CO)C(=O)Nc1cc(F)cc(Cl)c1`, the INHIBITION is reported as -4.57%. Work on `O=C(c1cnccn1)N1CCOCC2(CCN(C3CCOCC3)C2)C1` (stereo unspecified) yielded an INHIBITION of 26.14%. For `N#Cc1cccc(CN2CCC3(CC(C(=O)NCC4CC4)=NO3)C2)c1` (stereo unspecified), the INHIBITION was 7.35%. `COC(C)(C)C(=O)N1Cc2cnc(C(C)(C)C)nc2C1` showed an INHIBITION of -82.18%. `CCc1noc(C)c1C(=O)N1CCCN(Cc2cscn2)CC1` showed an INHIBITION of -2.47%. Compound `Cc1cc(-n2nnc(C(=O)O)c2-c2ccncc2)ccc1F` has an INHIBITION of -37.39%. With `Cn1cc(C(=O)N2CCN(Cc3cscn3)CC2)ccc1=O` the INHIBITION was -15.08%.
